eIF4H FP inh = inhibitors of RNA binding by human eIF4H; Q15056; eIF4H fluorescence polarization binding assay; inhibition, % at 35 µM; 0.94% of 290,000 active; AID 2012;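 note: calls also rest on retests at 20 µM and on dose response follow-up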
PABP FP inh = blocks human PABP binding to poly(A) RNA; fluorescence polarization; calls only at 35 µM; 1% of 290,000 active;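 note: calls also rest on retests at 20 µM and on dose response follow-up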
PHOSPHO1 block = inhibitors of human PHOSPHO1 phosphatase. Q8TCT1. recombinant PHOSPHO1, absorbance phosphatase assay. inhibition, % at 13.3 µM. 1.1% of 290,000 active. AID 1565; in the data active = inhibition above about 60%
APOBEC3A inh = human APOBEC3A DNA deaminase inhibition; inhibition, % at 20 µM; P31941; 0.41% of 330,000 active; recombinant A3A, FAM/TAMRA ssDNA deamination fluorescence;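 active = at least 40% inhibition at 20 µM here, with at most 30% in a related deaminase screen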;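 note: plate controls were A3A with DMSO for no effect and wells lacking A3A enzyme for full effect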
APOBEC3G inh = APOBEC3G (human) deaminase inhibition; Q9HC16; recombinant A3G, ssDNA deamination FAM/TAMRA fluorescence; inhibition, % at 20 µM; 0.28% of 330,000 active;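 active = inhibition of at least 40% at 20 µM, with no more than 30% in the related APOBEC3A deaminase screen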;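 note: plate controls were DMSO wells with A3G for no effect and wells lacking A3G enzyme for full effect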
MLLE-PAM2 inh = inhibitors of microRNA-mediated deadenylation, human PABP1 MLLE binding. P11940. GST-MLLE / FITC-PAM2 fluorescence polarization. inhibition, % at 20 µM. 0.36% of 360,000 active. AID 588489; in the data active = inhibition above about 35%, passing the limit was not always enough;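 note: plate controls were DMSO wells with GST-MLLE for no effect and wells lacking GST-MLLE protein for full effect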
* marks the source's active call; other numbers are inactive results; i = inactive; ? = inconclusive; · = no result shown; + = active, no number. This is a sample that favours compounds with a hit; in the whole collection about 2.6% have one here. Unless noted, the rule behind the calls is not given here.

SMILES	eIF4H FP inh	PABP FP inh	PHOSPHO1 block	APOBEC3A inh	APOBEC3G inh	MLLE-PAM2 inh
O=C1c2ccccc2COc2ccc(O)cc21	51.4*	i	34.3	-0.5	-6.3	8.4
Fc1ccc(C[n+]2csc3ccccc32)cc1	-12.4	i	32.3	-1.5	-0.9	41.5*
CCN(CC)c1ccc(-c2n[nH]c(=S)n2-c2ccccc2)cc1	3.4*	i	-41.6	-3.1	-4.5	4.7
CCc1cc2c(=O)nc3n(c2s1)Cc1ccccc1/C3=C(/O)c1ccc(F)cc1	70.8*	+	36.7	0.1	6.2	11.6
COc1ccc(OCc2nn3c(Cn4cnc5ccccc54)nnc3s2)cc1	2.1	i	81.0*	-2.2	7.9	30.5
O=C(Nc1cccnc1)NC1CCCCC1	-0.3	i	68.5*	-0.1	-10.0	-11.1
Cc1ccc(C)c(NC(=O)C2CCN(C(=O)c3cccs3)CC2)c1	2.7	i	36.0	-0.9	-7.4	3.7
COc1ccc(Nc2cc(C(=O)NCCCOC(C)C)c3ccccc3n2)c(OC)c1	-5.0	i	37.5	-3.3	-7.6	1.0
O=c1c2c3nc4ccccc4nc3n(/N=C/c3ccco3)c2ncn1CCC1=CCCCC1	65.3*	i	-1.5	24.0	34.5	7.4
CC(C)Sc1nc2ccccc2c(=O)[nH]1	-0.7	i	10.4	-1.1	-2.2	2.3
CCCCC(=O)Nc1nnc(C2=COCCO2)o1	-7.3	i	29.5	0.1	-3.0	6.7
O=C(Nc1ccnn1C1CCN(CC(O)CO)CC1)C1CCCC1 (stereo unspecified)	10.1	i	37.0	1.2	-1.5	-2.5
CSCCC(NC(=O)c1ccccc1Cl)C(=O)N1CCN(c2ccccn2)CC1 (stereo unspecified)	2.3	i	14.7	-5.2	-10.7	3.5
CCc1ccc(C(N)=S)cc1	-6.7	?	16.5	1.6	2.0	41.4*
Cc1ccc2nc(/C(C#N)=C\c3ccc(Oc4ccc([N+](=O)[O-])cn4)cc3)[nH]c2c1	?	i	-10.9	·	·	-66.9
CCOC(=O)c1nnn(-c2nonc2N)c1COc1ccccc1	31.4	+	-32.1	-2.3	-10.0	-10.8
O=C1NC(=O)C(c2ccccc2[N+](=O)[O-])=C1Nc1ccc(O)c(Cl)c1	66.6*	+	15.1	5.0	4.8	26.6
O=C1C=CC(=Nc2ccc3c(c2)Cc2cc(F)ccc2-3)O1	·	·	·	·	·	25.9
CN(C)c1ccc(NC(=O)Cc2ccccc2)c2ccccc12	-1.9	i	·	-4.5	-10.1	15.3
CC(=O)c1sc(NC(=O)CCCc2nc3ccccc3c(=O)[nH]2)nc1-c1ccccc1	·	·	·	-1.5	-2.5	6.3
COc1ccc2c(c1O)-c1ccccc1CCN(C)C2	2.0	i	51.7	1.4	14.2	-1.7
O=C(COc1ccc(F)c(Cl)c1)N1CCN(c2ccccn2)CC1	-14.6	i	41.4	1.1	-4.1	6.7
CC(C)(C)c1cc(C(=O)NNc2cc(C(F)(F)F)ccc2Cl)n(Cc2ccccc2)n1	52.4*	i	-1.3	-4.6	-3.0	-24.7
N#CC(C(=O)NCCc1ccccc1)c1nc2ccccc2nc1N1CCCCC1 (stereo unspecified)	35.9	i	4.9	-5.5	-6.1	-78.7
CC1=CCC(C(=O)O)C(C(=O)NC2CCCCC2)C1 (stereo unspecified)	70.3*	i	35.1	30.4	31.1	5.8
O=C(CCS(=O)(=O)c1ccc(Br)cc1)NCc1ccc(F)cc1	87.2*	i	52.8	15.6	13.7	6.4
Cn1cccc1CC(=O)NNC(=S)Nc1ccc(Cl)cc1Cl	57.6*	+	-21.6	2.4	3.6	26.5
COc1cccc(N=Cc2c(O)c3ccccc3oc2=O)c1	4.0	i	·	-9.3	1.5	-0.9
COc1cc2c(C#N)c(N3CCCCC3)nc(N)c2c(N)n1	90.9*	+	7.6	-17.3	-1.3	-12.4
C[C@]12C[C@H](O)[C@H]3[C@@H](CCC4=CC(=O)CC[C@@]43C)[C@@H]1CC[C@@H]2C(=O)CO	5.2*	i	10.9	-5.0	-6.3	0.7
